Values joined by “and” are separate entries in the source; they are usually repeats but may differ in a detail not shown here. Equal values may be shown once. The list shows a part of the results. Active and inactive are the calls of the source. No stated cut-off is given here; in the data, active means inhibition above about 32%; inactive means the rest.

Inhibition data for 21 compounds are collected here from PubChem BioAssay AID602139 (NMMLSC, 2011).

For the assay, the system named is Botulinum neurotoxin type A light chain protease (Clostridium botulinum A str. ATCC 3502). Briefly: inhibition of botulinum toxin A LC protease – biochemical, flow cytometry, cherry pick 1, confirmation (AID 602139). To be noted: multiplex microsphere protease assay, at 10 µM, active compounds read high.
As for `CN(C(=O)c1ccccn1)c1nnc(-c2ccccn2)s1`, the inhibition was -1.1% (inactive).

Take `O=C(CN1CCCCCC1)Nc1c(Cl)cc(Cl)cc1Cl`: the inhibition was 0% (inactive).

Regarding `Brc1ccc2ncnc(NCc3cccnc3)c2c1`, the inhibition was -2.2% (inactive). The figure for `CCOCC(=O)NCc1ccc2c(c1)cc(C)n2C` is 1.8% (inactive); for `Cc1ccccc1NC(=O)c1cc(S(=O)(=O)Nc2cccc(C(=O)O)c2)ccc1Cl` it is -1.4% (inactive); for `Cc1cc(S(=O)(=O)NC2CCCC2)ccc1-n1cnnn1` it is 0.3% (inactive). `O=S(=O)(NC1CCCCC1N1CCC(O)CC1)c1ccc(Cl)cc1` (stereo unspecified): the inhibition is -1% (inactive). Turning to `COCCn1nnnc1C(c1cc2ccc(OC)cc2[nH]c1=O)N1CCc2ccccc2C1` (stereo unspecified), the inhibition is 1.1% (inactive). For `CCOc1nnc(C)c2c(C)n(-c3cccc(Cl)c3)nc12`, the inhibition was -6.5% (inactive). For `COc1ccc(C2CC(c3cccs3)=NN2c2nc(C)c(C(C)=O)s2)cc1OC` (stereo unspecified), the inhibition is 33.8% (active) and 32.3% (active). In the case of `CCCSc1nc2sc3c(c2c(=O)n1-c1ccc(OC)cc1)CCN(C)C3` it was 1.8% (inactive); in that of `CC(=O)c1cccc(NC(=O)N2CCCC2C(=O)NCCc2ccccc2)c1` (stereo unspecified), 1.9% (inactive); in that of `Cc1c(NC(=O)c2cccnc2)c(=O)n(-c2ccccc2)n1C`, 0.8% (inactive). The figure for `O=C(O)c1cc(S(=O)(=O)NC2CCCc3ccccc32)ccc1O` (stereo unspecified) is 0.7% (inactive); for `COc1ccc(NS(=O)(=O)c2cc(C(=O)Nc3ccccc3C(=O)O)ccc2C)cc1` it is 0.6% (inactive). In the case of `Cc1ccc(-c2nc(-c3cccnc3)sc2CC(=O)Nc2ccc(C)c(Cl)c2)cc1` it was 7.8% (inactive); in that of `COc1cc2cc(CN(CCN3CCCC3)C(=O)Nc3ccccc3Cl)c(=O)[nH]c2cc1OC`, -2.7% (inactive). Take `CN1CCN(c2ccc(NC(=O)c3ccccc3)cc2)CC1`: the inhibition was 1.8% (inactive). In the case of `COCc1cc(=O)[nH]c(SC)n1` it was 0.2% (inactive); in that of `COc1cc(C(=O)NCc2ccc3c(c2)cc(C)n3C)cc(OC)c1OC`, -0.1% (inactive); in that of `COC(=O)CN(c1nc(C)c(Cl)c(OC)n1)S(=O)(=O)c1ccc(C)cc1`, 1.8% (inactive).
